Data: ChEMBL document CHEMBL3988442, “University of Dundee, Small-Polar-MMV Screening Library” (2021)
Among all 38,000 compounds or so, about 1,200 (3.2%) showed an effect of 50% or more. The median lay at about -58%. The sample as a whole holds a higher share of strong results than the screen did.

test system: Plasmodium falciparum; experiment: Calibr Malaria Delayed Death Assay SOP; format: functional, organism-based; design: scale not given: in the data most compounds retested in dose-response had high values; conditions: concentration 4.99e-06 (unit not given; other assays of the set use mol/L)

Compound | Percent Effect [%]
Cc1c(C2N3C[C@]4(C(C)C)CN2C[C@](C(C)C)(C3)C4=O)[nH]c(=O)[nH]c1=O (stereo not given in full) | -140.7
CC(C)CC(C)NC1CCN(c2cccc(-c3cscn3)c2)CC1 (stereo not given) | 51.64
CCOC(=O)[C@H]1[C@@H](O)C(=O)N(C)C12CCN(S(=O)(=O)CC)CC2 | -82.82
c1ccc2c(c1)nnn2CCCNC1CCOC2(CCOCC2)C1 (stereo not given) | -5.834
Cc1ccc(CN2CCc3ncnc(-c4ccoc4)c3CC2)o1.O=C(O)C(F)(F)F | -147
O=C(O)C(F)(F)F.O=C(O)C(F)(F)F.O=C(O)c1c(-c2ccncc2)ncc2c1CCN(CC1CCOC1)C2 (stereo not given) | -34.25
O=C(NCCN1CCCCC1)c1cccc(Cl)c1Cl | 47.98
Cc1c(C(=O)N2CCN(C)CC2)n(C)c2ccc(Cl)cc12 | -1.924
O=C(c1ccccc1Cl)N1CC[C@H](O)[C@@H](N2CCOCC2)CC1 | -83.45
CC(=O)Nc1nc2c(s1)C1(CCCC1)Nc1ccccc1S2 | -91.88
CNS(=O)(=O)CCCN1CCCCCC1c1ccc(C)o1 (stereo not given) | 7.133
CSCC(=O)N(C)Cc1ccccc1 | -13.25
Cc1c(C(=O)N(C)C)cccc1N(C)S(C)(=O)=O | -103.2
CN(C)S(=O)(=O)c1ccc2c(c1)N(Cc1ccccn1)CCC2 | -104.8
O=C(NCc1ccccc1-n1cccn1)N1CCN2CCCCC2C1 (stereo not given) | -71.32
O=C1CCCN1Cc1ncn2c1CN(C(=O)Cc1ccccc1)CCC2 | -76.95
Cc1cc(C2CCCN2C(=O)NCc2c(C)cc(C)[nH]c2=O)on1 (stereo not given) | -57.59
c1ccc(Cc2noc(CCNC3CCOC4(CCOCC4)C3)n2)cc1 (stereo not given) | -44.81
CN(CC1COCCO1)c1ncnc2cc(F)ccc12 (stereo not given) | -82.12
NCC1Cc2cccc(-c3nccc(N4CCC(O)CC4)n3)c2O1 (stereo not given) | 16.4
O=C(Nc1cccnc1)N(Cc1ccccc1)C1CC1 | -66.01
O=C1CCN(C(=O)CCc2ccc(Cl)cc2Cl)CCN1 | -159.9
O=C(O)C(F)(F)F.c1ccc2c(c1)N(CC1CCOC1)CC21CCN(c2cnccn2)CC1 (stereo not given) | 68.42
CC(NC1CCCC1)c1ccccc1-n1cccn1 (stereo not given) | 80.66
CC(C(=O)NCc1cn2cc(Br)ccc2n1)S(C)(=O)=O (stereo not given) | -87.47

Compound | Percent Effect [%]
Cc1nn(C)c(C)c1S(=O)(=O)NCC1(C(N)=O)CCOCC1 | -35.42
CN(C)CCn1c2c(ccc1=O)CCN(C(=O)c1ccoc1)CC2.O=C(O)C(F)(F)F | -90.05
CCC1CN(CC(=O)NCCN2CCCCC2)c2ccccc2S1 (stereo not given) | 71.16
CCOCC(=O)N1CCC(C2CCN(Cc3ccc(Cl)cc3)C2)CC1 (stereo not given) | -3.864
CC(C)c1nccc(-c2nccn2CCS(C)(=O)=O)n1 | -2.25
CCN(C)C(=O)c1cccc(C(=O)N(C)Cc2cccc(O)c2)c1 | -54.27
Cc1cc(NCCO)nc(-c2ccccc2O)n1 | -228.5
c1ccc(-c2nc3c(c(NCCn4ccnn4)n2)CCNCC3)nc1 | 6.036
COc1ccc(OCCN(C)C(=O)c2ccc(OC)cc2O)cc1 | -28.6
O=C(C1CNCCO1)N1CCCC(c2ccccc2)(c2ccccc2)C1 (stereo not given) | 79.21
O=C(O)C(F)(F)F.O=C(O)C(F)(F)F.c1cc(CN2CCC3(CC2)COC(COCC2CC2)C3)ccn1 (stereo not given) | -17.94
Cc1c(C(=O)N2CCOCC2)n(C)c2ccc(Cl)cc12.Cl | -79.72
c1cncc(-c2ccc3c(c2)CCC32CCNCC2)c1 | 86.19
CN(Cc1cccnc1)CC1CC12CCN(Cc1nccs1)CC2 (stereo not given) | -24.57
CCn1ccc(-c2cc(C(=O)O)n3nc(C)c(Cl)c3n2)n1 | -42.05
O=C(O)C(F)(F)F.O=C(O)C(F)(F)F.c1cncc(-c2ccc3c(c2)CCC32CCN(Cc3ccco3)CC2)c1 | 73.11
O=c1n(CCNCc2ccc3ccccc3c2)nc2ccccn12 | -86.86
CC(=O)N1CCCC2(C1)CN(C(=O)Cc1ccccc1)CCO2 (stereo not given) | -122.2
CC[C@H](C)[C@@H](CO)NC(C)Cc1ccccc1F (stereo not given in full) | 48.98
Cc1cnn(CC2CCCCN2C(=O)c2cccc(C(N)=O)c2)c1 (stereo not given) | -136.1
Cc1nn(C)cc1CN1CCCCCC1c1ccccc1Cl (stereo not given) | -108.4
O=C(NCCNc1cccnc1)C(c1cccnc1)N1CCCC1 (stereo not given) | -14.56
Cc1ccc([C@H]2CN(C(=O)C3CCC3)C[C@@H]2N)o1 | -3.638
CN(Cc1ccc([S+](C)[O-])cc1)c1cncc(Br)c1 (stereo not given) | -68.65
c1cc(-c2ccc3c(c2)C2(CCNCC2)CC3)ccn1 | -27.62

Compound | Percent Effect [%]
NCC1Cc2cc(-c3cncc(C(=O)N4CCOCC4)n3)cc(Cl)c2O1 (stereo not given) | -15.5
Cc1ccc(NC2CCN(C(=O)COc3ccccc3)CC2)nn1 | -125.7
COCCN1CCCC2(CCN(Cc3nnc(C4CC4)o3)C2)C1=O (stereo not given) | -62.36
CC1CCCCN1C(=O)COCc1nc(-c2ccncc2)no1 (stereo not given) | -64.65
NC(=O)C1CCN(C(=O)c2ccc(Sc3ccccn3)cc2)CC1 | -20.82
COc1ccc(-c2ccccc2CN)c(OC)c1 | 59.74
CC(=O)C1(c2ccccc2)CCN(C(=O)C2CNCCO2)CC1 (stereo not given) | -83.28
Clc1ccc(CN2CCC(C3CCN(Cc4cccnc4)CC3)C2)cc1 (stereo not given) | 62.84
COc1ccc(CN)c(OC(F)F)c1.Cl | -30.28
CN(C)c1nc2sc(C(=O)N3CCNC(=O)CC3)cc2s1 | -35.45
CN(C)S(=O)(=O)N1CCCC(c2cccc(Cc3ccccc3F)n2)C1 (stereo not given) | -73.25
Fc1ccccc1C1(CNC2CCOC3(CCOCC3)C2)CCCC1 (stereo not given) | 75.67
Cc1ccc(CN2CCc3onc(COc4cccnc4)c3C2)s1.O=C(O)C(F)(F)F.O=C(O)C(F)(F)F | 3.567
CN(Cc1cccnc1)CC1CC12CCCC2 (stereo not given) | -51.15
CN(Cc1ccc(-n2cccn2)cc1)c1cc(N)nc(N)n1 | 39.62
O=C(O)c1ccc(CNC(=O)C2CCN(C(=O)C3CCC3)CC2)s1 | -58.95
CNS(=O)(=O)CCCN1CCCC1c1cc(C)on1 (stereo not given) | -107.9
Nc1ncncc1-c1noc([C@@H]2CCCN2CCCc2ccccc2)n1 | -66.01
COc1ccc(C(N)=O)cc1NCc1ncc(-c2cccs2)o1 | -57.49
Cn1cccc1C(=O)N1CCN(Cc2cccnc2)c2ncccc2C1.O=C(O)C(F)(F)F.O=C(O)C(F)(F)F | -59.69
O=C(NC[C@H]1C[C@@H]2CCN1C[C@@H]2CN1CCCCC1)Nc1ccccc1 | -35.07
Cc1cc(C)nc(N2CCCC(c3nccn3CCCN(C)C)C2)c1 (stereo not given) | 50.47
Cc1cc(C(=O)N2CCN(c3nc4c(C)cccc4s3)CC2)no1 | -18.05
CC(=O)NCC(=O)N1CCC(C2CCN(Cc3ccc(Cl)cc3)C2)CC1 (stereo not given) | 1.574
CCC(N)C(=O)N1CCC(OCc2ccc(Cl)c(Cl)c2)CC1.Cl (stereo not given) | 65.86

Compound | Percent Effect [%]
O=C(NCCN1CCCCC1)c1nc2ccccc2c(=O)[nH]1 | -48.08
O=C(NCCN1CCCC1)c1cc2c(s1)CCN2C(=O)c1ccccc1 | -40.79
Cn1nc2c(cc1=O)CN(c1nc3ccccc3s1)CC2 | -163.5
Cn1c(CC(=O)O)c(Sc2ccccc2)c2ccccc21 | -130
CS(=O)(=O)NC1CCN(C(=O)NCc2cccnc2)CC1 | -62.74
CC(C)(C)c1cnc(CN(Cc2cccnc2)CC2CCCO2)o1 (stereo not given) | 21.12
Cc1cnc(N2CCC3(CCN(CC4CC4)C3=O)CC2)nc1 | -170.6
CCSc1ncc(-c2cc(C3CC3)nc(N)c2C#N)cn1 | 1.431
CS(=O)(=O)N1CCO[C@@H]2CN(C(=O)C3CCOC3)CC[C@@H]2C1 (stereo not given in full) | -33.97
CCc1ccc2nc(-c3cnn(C)c3)cc(C(=O)N3CCOCC3)c2c1 | -101.2
Cc1noc(C)c1CSCc1csc(CS(C)(=O)=O)n1 | -34.91
COc1ccc(-c2ccccc2CCN)c(OC)c1 | 80.76
CCC1CN(CC(=O)NCCN2CCCCCC2)c2ccccc2S1 (stereo not given) | 72.72
COc1ccc2c(ccn2CCC(=O)N[C@H](C(=O)O)C(C)C)c1 | -46.34
Cc1nn(C)c(C)c1CC(=O)N1CCCC1Cn1cccn1 (stereo not given) | -102.7
COc1c(CNC2CCN(C(=O)C(C)C)CC2)c(C(C)C)nn1C | -79.75
COc1ccc(-c2nnsc2C(=O)N2CCOCC2)cc1 | -93.54
CN(Cc1nccs1)C1CCN(c2ncccn2)CC1 | -79.31
c1ccc(C2(NCC3CNc4ccnn4C3)CCC2)cc1 (stereo not given) | 13.04
COCCN1CCN(CCCS(=O)(=O)c2ccccc2)CC1C (stereo not given) | -125.8
CN1CCC2(CCN(S(=O)(=O)c3ccc(-c4cnco4)s3)CC2)C1 | 67.52
NC(=O)Nc1ccc(C(=O)NCCn2cccc2)cc1 | -116.7
Cc1c[nH]c(CN2CCOC(c3ccc(Cl)c(Cl)c3)C2)c(C)c1=O (stereo not given) | -31.43
CC(C)Cc1ncc2c(n1)CN(c1cc(NC3CC3)nc(N)n1)C2 | -26.11
Fc1cnc(N2CCN3C[C@H](Oc4cccnc4)C[C@H]3C2)nc1.O=C(O)C(F)(F)F.O=C(O)C(F)(F)F.O=C(O)C(F)(F)F | -67.51
